# Source: PMC7862700, “An all-to-all approach to the identification of sequence-specific readers for epigenetic DNA modifications on cytosine”
# What was measured:
# Assay in all cases: DAPPL (digital affinity profiling via proximity ligation, sequencing); 10 mM Tris-HCl pH 7.5, 50 mM NaCl, 1 mM DTT, 4% glycerol, room temperature, 30 min; GST-TFs on glutathione beads, 16-mer random dsDNA library, 0.1% formaldehyde crosslink after washing; high values mean tight binding
# FEV = target: T1, FEV (Homo sapiens, UniProt Q99581 1-238); conditions: protein: recombinant; tags: N-terminal GST; dsDNA, one strand shown
# T1 sequence: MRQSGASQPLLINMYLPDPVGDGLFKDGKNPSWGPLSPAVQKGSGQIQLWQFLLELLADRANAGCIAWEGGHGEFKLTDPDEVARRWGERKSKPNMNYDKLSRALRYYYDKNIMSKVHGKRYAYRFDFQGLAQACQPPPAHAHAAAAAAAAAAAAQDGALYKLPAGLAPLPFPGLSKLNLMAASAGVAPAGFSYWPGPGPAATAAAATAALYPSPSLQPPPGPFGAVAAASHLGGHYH
# In short: (§1)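 Each value of binding signal is a hexamer's read frequency for a factor divided by the same hexamer's frequency in the tag-only sample. Barcoded, bead-captured GST fusions of human transcription factors made in yeast were pooled with that sample and incubated with 200 nmole of a random double-stranded 16-mer DNA library in Tris/NaCl/DTT/glycerol buffer at room temperature for 30 min. Washing, 0.1% formaldehyde crosslinking, proximity ligation, PCR and Illumina NextSeq500 sequencing followed.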
# ETV5 = ETV5 (Homo sapiens, UniProt P41161 1-510); conditions: protein: recombinant; tags: N-terminal GST; dsDNA, one strand shown
# ETV5, sequence (P41161 whole entry): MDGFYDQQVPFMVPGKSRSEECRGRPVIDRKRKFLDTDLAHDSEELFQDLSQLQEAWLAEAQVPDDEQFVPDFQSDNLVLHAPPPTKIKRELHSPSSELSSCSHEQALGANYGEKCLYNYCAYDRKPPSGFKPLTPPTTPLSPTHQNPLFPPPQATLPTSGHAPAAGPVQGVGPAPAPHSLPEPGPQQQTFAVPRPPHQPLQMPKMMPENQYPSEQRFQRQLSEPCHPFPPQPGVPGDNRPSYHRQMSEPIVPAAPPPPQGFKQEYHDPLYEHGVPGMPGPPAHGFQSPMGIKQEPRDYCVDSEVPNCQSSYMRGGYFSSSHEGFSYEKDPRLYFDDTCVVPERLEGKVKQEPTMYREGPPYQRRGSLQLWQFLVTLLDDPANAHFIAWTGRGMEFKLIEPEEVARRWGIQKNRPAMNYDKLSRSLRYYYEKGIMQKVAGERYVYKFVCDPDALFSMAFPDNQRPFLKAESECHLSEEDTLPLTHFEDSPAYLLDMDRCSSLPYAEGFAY
# In short: as §1
# HSF1 = HSF1 (Homo sapiens, UniProt Q00613 1-529); conditions: protein: recombinant; tags: N-terminal GST; chain copies: 3; dsDNA, one strand shown
# HSF1, sequence (Q00613 whole entry): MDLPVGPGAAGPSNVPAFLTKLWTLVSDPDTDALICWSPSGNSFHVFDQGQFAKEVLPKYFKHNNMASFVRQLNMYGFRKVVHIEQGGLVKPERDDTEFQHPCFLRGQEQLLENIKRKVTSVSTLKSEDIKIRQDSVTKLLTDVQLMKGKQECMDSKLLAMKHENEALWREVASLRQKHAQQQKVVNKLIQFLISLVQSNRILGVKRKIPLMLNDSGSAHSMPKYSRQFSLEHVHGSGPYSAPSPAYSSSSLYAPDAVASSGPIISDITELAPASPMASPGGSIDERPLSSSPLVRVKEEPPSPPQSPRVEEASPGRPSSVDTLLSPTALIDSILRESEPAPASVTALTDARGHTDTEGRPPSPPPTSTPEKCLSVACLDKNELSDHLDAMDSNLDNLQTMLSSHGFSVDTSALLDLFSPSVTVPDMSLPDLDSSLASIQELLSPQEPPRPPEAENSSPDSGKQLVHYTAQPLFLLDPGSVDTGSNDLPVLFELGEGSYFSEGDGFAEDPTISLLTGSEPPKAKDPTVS
# In short: as §1
# SPIC = target: T2, SPIC (Homo sapiens, UniProt Q8N5J4 1-248); conditions: protein: recombinant; tags: N-terminal GST; dsDNA, one strand shown
# T2 sequence: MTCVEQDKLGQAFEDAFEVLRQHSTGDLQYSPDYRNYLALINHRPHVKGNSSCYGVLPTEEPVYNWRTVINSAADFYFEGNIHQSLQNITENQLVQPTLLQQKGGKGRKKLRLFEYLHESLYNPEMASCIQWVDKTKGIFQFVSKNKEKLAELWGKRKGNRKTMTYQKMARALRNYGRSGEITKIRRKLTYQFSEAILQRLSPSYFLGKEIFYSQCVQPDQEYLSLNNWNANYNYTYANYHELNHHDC
# In short: as §1
# ELF4 = ELF4 (Homo sapiens, UniProt Q99607 1-663); conditions: protein: recombinant; tags: N-terminal GST; dsDNA, one strand shown
# ELF4, sequence (Q99607 whole entry): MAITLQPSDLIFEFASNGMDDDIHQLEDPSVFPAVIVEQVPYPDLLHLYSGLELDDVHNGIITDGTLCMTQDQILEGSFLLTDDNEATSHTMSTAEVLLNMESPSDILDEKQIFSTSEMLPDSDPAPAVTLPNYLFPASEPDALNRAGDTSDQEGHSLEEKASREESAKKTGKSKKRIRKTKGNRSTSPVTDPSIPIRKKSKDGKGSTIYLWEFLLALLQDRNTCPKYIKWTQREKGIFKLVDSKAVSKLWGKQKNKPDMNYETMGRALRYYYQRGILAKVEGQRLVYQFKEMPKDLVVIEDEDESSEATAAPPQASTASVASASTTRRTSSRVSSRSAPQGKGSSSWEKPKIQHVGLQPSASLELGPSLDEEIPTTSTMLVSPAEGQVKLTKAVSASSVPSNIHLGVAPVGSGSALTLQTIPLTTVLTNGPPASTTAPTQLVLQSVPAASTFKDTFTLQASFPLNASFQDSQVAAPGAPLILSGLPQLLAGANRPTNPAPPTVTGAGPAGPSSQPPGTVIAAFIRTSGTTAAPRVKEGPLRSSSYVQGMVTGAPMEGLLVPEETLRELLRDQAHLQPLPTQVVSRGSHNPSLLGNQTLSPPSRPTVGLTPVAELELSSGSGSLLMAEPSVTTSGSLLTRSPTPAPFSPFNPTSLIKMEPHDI
# In short: as §1
# ELK4 = target: T3, ELK4 (Homo sapiens, UniProt P28324-2 1-405); conditions: protein: recombinant; tags: N-terminal GST; dsDNA, one strand shown
# T3 sequence: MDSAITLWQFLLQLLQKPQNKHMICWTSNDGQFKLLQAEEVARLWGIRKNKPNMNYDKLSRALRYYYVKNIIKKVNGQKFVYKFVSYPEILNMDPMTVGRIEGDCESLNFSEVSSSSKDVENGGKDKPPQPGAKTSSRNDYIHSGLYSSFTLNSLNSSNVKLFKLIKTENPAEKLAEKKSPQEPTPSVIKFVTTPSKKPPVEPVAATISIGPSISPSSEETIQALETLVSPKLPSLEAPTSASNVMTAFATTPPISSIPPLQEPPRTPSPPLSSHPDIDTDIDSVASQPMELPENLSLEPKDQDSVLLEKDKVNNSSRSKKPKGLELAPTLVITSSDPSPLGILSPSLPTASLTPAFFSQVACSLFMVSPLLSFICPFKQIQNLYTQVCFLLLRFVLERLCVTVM
# In short: as §1
# ETV2 = target: T4, ETV2 (Homo sapiens, UniProt O00321 1-342); conditions: protein: recombinant; tags: N-terminal GST; dsDNA, one strand shown
# T4 sequence: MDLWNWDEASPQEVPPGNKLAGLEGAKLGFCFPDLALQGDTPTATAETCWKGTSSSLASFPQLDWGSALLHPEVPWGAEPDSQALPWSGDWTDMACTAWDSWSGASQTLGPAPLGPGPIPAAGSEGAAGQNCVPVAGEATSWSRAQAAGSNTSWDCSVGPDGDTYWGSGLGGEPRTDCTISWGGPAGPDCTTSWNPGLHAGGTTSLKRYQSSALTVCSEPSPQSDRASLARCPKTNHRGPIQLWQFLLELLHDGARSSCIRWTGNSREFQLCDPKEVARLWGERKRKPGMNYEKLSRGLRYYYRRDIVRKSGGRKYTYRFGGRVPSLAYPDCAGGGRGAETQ
# In short: as §1
# ELF3 = target: T5, ELF3 (Homo sapiens, UniProt P78545 1-371); conditions: protein: recombinant; tags: N-terminal GST; dsDNA, one strand shown
# T5 sequence: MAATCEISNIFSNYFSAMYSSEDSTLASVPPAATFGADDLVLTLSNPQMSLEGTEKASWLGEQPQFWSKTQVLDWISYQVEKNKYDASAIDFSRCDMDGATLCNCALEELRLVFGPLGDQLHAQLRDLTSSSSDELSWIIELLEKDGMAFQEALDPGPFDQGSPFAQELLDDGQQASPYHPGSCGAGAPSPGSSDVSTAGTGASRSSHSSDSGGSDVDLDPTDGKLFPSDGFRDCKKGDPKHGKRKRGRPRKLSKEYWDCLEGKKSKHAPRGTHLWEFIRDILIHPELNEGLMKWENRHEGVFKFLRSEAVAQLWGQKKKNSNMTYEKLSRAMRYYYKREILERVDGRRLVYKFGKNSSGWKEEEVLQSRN
# In short: as §1
# CRX = CRX (Homo sapiens, UniProt O43186 1-299); conditions: protein: recombinant; tags: N-terminal GST; dsDNA, one strand shown
# CRX, sequence (O43186 whole entry): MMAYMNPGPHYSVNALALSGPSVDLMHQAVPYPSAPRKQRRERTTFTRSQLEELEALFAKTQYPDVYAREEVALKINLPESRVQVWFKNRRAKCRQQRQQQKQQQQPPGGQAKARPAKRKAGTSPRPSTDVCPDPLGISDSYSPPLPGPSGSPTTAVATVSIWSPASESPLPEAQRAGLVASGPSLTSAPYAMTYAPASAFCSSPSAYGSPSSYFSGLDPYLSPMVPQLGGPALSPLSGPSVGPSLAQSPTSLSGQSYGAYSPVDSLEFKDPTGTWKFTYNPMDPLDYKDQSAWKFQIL
# In short: as §1
# ETV1 = ETV1 (Homo sapiens, UniProt P50549 1-477); conditions: protein: recombinant; tags: N-terminal GST; dsDNA, one strand shown
# ETV1, sequence (P50549 whole entry): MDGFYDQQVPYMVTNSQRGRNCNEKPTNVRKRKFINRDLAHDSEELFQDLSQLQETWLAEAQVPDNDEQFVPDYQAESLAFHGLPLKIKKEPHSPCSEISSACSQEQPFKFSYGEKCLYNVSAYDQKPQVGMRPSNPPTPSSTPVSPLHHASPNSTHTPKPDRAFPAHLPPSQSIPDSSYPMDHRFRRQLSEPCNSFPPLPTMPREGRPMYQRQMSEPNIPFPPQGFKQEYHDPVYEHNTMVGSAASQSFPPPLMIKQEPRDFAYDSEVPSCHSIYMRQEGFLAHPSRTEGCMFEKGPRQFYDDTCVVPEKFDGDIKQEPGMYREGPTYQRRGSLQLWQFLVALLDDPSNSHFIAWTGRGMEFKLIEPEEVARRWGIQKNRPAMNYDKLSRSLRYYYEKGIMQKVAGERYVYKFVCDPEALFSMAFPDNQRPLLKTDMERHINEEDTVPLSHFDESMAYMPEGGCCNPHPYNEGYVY
# In short: as §1
# ERF = target: T6, ERF (Homo sapiens, UniProt P50548 1-548); conditions: protein: recombinant; tags: N-terminal GST; dsDNA, one strand shown
# T6 sequence: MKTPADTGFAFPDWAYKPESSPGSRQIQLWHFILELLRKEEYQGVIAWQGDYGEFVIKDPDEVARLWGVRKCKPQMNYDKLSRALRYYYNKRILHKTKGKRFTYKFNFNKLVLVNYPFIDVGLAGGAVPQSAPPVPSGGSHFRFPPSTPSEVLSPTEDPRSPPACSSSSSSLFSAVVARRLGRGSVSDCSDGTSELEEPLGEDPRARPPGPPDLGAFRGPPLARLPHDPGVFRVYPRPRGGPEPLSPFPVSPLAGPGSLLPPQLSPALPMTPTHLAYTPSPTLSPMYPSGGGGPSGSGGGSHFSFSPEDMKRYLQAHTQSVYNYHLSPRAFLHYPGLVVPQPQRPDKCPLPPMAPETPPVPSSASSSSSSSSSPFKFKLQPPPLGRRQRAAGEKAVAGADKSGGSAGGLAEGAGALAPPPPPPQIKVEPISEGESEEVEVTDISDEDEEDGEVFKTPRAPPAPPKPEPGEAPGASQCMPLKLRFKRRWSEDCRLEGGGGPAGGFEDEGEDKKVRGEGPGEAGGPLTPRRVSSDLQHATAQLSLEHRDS
# In short: as §1
# ETV3L = target: T7, ETV3L (Homo sapiens, UniProt Q6ZN32 1-361); conditions: protein: recombinant; tags: N-terminal GST; dsDNA, one strand shown
# T7 sequence: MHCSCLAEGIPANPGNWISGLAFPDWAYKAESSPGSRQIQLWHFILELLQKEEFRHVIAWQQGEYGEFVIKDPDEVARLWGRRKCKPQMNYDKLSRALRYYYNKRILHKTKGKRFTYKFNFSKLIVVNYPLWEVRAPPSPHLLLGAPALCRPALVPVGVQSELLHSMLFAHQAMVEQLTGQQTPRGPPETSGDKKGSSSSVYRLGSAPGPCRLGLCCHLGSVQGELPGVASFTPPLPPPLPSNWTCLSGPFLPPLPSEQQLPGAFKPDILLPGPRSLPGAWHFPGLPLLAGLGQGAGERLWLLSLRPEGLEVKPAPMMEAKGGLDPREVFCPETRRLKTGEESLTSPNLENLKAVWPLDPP
# In short: as §1
# ETS2 = target: T8, ETS2 (Homo sapiens, UniProt P15036 1-469); conditions: protein: recombinant; tags: N-terminal GST; dsDNA, one strand shown
# T8 sequence: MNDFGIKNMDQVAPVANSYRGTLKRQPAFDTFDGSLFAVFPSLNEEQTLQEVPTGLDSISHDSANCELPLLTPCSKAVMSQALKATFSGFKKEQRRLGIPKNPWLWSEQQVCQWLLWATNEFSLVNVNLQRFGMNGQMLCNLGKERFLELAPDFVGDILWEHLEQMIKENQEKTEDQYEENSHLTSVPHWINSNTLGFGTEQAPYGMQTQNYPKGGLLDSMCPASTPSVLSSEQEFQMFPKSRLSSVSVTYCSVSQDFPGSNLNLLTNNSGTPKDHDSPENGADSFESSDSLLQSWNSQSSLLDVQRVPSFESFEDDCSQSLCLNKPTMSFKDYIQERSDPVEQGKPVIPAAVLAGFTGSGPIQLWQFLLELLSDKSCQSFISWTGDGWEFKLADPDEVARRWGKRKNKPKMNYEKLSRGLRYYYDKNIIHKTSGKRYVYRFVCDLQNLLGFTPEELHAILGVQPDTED
# In short: as §1
# SPDEF = target: T9, SPDEF (Homo sapiens, UniProt O95238 1-335); conditions: protein: recombinant; tags: N-terminal GST; dsDNA, one strand shown
# T9 sequence: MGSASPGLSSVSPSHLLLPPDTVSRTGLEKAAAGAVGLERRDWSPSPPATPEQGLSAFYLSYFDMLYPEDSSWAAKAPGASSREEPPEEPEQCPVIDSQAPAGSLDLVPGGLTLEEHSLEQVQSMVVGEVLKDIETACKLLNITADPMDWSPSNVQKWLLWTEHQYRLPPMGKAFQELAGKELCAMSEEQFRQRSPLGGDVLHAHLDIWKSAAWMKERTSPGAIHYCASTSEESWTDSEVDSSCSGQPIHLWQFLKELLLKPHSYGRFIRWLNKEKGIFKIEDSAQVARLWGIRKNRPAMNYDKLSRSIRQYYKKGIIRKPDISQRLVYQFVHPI
# In short: as §1
# ETV7 = target: T10, ETV7 (Homo sapiens, UniProt Q9Y603 1-341); conditions: protein: recombinant; tags: N-terminal GST; dsDNA, one strand shown
# T10 sequence: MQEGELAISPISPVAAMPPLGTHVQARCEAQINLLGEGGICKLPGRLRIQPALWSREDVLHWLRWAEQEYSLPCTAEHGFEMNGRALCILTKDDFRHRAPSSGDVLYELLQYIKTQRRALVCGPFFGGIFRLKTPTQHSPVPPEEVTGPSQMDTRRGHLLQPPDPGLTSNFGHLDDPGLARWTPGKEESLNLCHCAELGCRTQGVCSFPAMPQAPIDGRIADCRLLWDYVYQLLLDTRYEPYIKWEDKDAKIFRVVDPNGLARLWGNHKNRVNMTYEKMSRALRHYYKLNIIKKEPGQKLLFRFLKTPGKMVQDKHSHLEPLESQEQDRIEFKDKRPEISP
# In short: as §1
# ELF5 = target: T11, ELF5 (Homo sapiens, UniProt Q9UKW6-2 1-255); conditions: protein: recombinant; tags: N-terminal GST; dsDNA, one strand shown
# T11 sequence: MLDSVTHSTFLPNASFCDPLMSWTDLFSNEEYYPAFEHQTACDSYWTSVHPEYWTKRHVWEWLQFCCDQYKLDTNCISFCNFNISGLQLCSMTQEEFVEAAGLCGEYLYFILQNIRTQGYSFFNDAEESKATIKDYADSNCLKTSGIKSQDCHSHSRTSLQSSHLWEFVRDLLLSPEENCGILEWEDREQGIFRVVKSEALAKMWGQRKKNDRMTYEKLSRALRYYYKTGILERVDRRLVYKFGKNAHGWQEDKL
# In short: as §1
# ETV3 = target: T12, ETV3 (Homo sapiens, UniProt P41162-2 1-143); conditions: protein: recombinant; tags: N-terminal GST; dsDNA, one strand shown
# T12 sequence: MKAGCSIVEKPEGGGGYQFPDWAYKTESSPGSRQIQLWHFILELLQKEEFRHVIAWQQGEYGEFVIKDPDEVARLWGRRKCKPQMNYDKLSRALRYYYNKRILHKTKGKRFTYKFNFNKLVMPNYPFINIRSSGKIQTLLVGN
# In short: as §1
# ETV6 = ETV6 (Homo sapiens, UniProt P41212 1-452); conditions: protein: recombinant; tags: N-terminal GST; dsDNA, one strand shown
# ETV6, sequence (P41212 whole entry): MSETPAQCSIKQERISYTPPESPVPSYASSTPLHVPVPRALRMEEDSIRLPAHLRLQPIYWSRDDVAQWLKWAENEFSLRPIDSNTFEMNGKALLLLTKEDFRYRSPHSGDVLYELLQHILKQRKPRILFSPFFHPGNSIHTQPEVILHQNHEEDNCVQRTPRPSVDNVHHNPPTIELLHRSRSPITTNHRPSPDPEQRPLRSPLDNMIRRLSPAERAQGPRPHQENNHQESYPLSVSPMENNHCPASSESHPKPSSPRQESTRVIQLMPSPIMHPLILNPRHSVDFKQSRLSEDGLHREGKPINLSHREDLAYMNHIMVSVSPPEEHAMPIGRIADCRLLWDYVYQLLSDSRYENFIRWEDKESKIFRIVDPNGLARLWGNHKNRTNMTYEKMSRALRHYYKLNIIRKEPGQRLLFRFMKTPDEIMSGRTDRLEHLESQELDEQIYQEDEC
# In short: as §1
sequence,measurement,setting,value
CTTGGG,binding signal,FEV,"1.23 fold enrichment (6-mer frequency, TF over GST control)"
same,binding signal,ETV5,"1.26 fold enrichment (6-mer frequency, TF over GST control)"
same,binding signal,HSF1,"1.12 fold enrichment (6-mer frequency, TF over GST control)"
same,binding signal,SPIC,"1.31 fold enrichment (6-mer frequency, TF over GST control)"
same,binding signal,ELF4,"1.21 fold enrichment (6-mer frequency, TF over GST control)"
same,binding signal,ELK4,"1.32 fold enrichment (6-mer frequency, TF over GST control)"
same,binding signal,ETV2,"1.15 fold enrichment (6-mer frequency, TF over GST control)"
same,binding signal,ELF3,"1.23 fold enrichment (6-mer frequency, TF over GST control)"
same,binding signal,CRX,"1.13 fold enrichment (6-mer frequency, TF over GST control)"
same,binding signal,ETV1,"1.38 fold enrichment (6-mer frequency, TF over GST control)"
same,binding signal,ERF,"1.47 fold enrichment (6-mer frequency, TF over GST control)"
same,binding signal,ETV3L,"1.26 fold enrichment (6-mer frequency, TF over GST control)"
same,binding signal,ETS2,"1.28 fold enrichment (6-mer frequency, TF over GST control)"
same,binding signal,SPDEF,"1.21 fold enrichment (6-mer frequency, TF over GST control)"
same,binding signal,ETV7,"1.3 fold enrichment (6-mer frequency, TF over GST control)"
same,binding signal,ELF5,"1.19 fold enrichment (6-mer frequency, TF over GST control)"
same,binding signal,ETV3,"1.26 fold enrichment (6-mer frequency, TF over GST control)"
same,binding signal,ETV6,"1.23 fold enrichment (6-mer frequency, TF over GST control)"
